The record followed here is PubChem BioAssay (NCATS).

Each structure is given as a SMILES string. Records with an inconclusive call do not appear. Calls of active or inactive are those of the source. Calls come from the whole dose curve; as a rule, active = well fitted inhibition curve with a large enough effect; inconclusive = small, poorly fitted or top-dose-only effect; inactive = flat fitted curve, though single readings scatter.

What all share (assay): qHTS profiling for inhibitors of Plasmodium falciparum proliferation (AID 504749); note: nearly all actives have a fitted effect of over 60% in size
Common to all, as to conditions: P. falciparum in erythrocytes, SYBR Green DNA, 72 h; series mostly up to 28.7 µM

The test system of one experiment is 7G8. Summed up: (§1)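 P. falciparum-infected erythrocytes (0.3% parasitemia, 2.5% hematocrit) incubated with compound 72 h at 37 C, 5% CO2. Parasite DNA detected by SYBR Green after lysis, overnight at room temperature; normalised to 0.29 uM artemisinin and DMSO.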
The subject of another experiment is AS120. In short, it runs like this:
as §1

In another experiment the test system is ATS189. Summed up: as §1
A further experiment deals with CP185. Summed up: as §1
The test system of the next experiment is CP194. Summed up: as §1
For another experiment, the system named is CP203. Summed up:
as §1

The test system of another experiment is CP217. Summed up:
as §1

Another experiment relates to CP238. In short, it runs like this:
as §1

A further experiment relates to CP247. In short, it runs like this:
as §1

The next experiment concerns CP250. Summed up:
as §1

In another experiment the test system is CP252. In short, it runs like this:
as §1

The test system of another experiment is CP256. In short, it runs like this:
as §1

The next experiment relates to CP260. In short, it runs like this:
as §1

The test system of a further experiment is CP265. Summed up:
as §1

A further experiment relates to CP305. Summed up: as §1
Another experiment has as its system CP325. Summed up:
as §1

For a further experiment, the system named is CP329. Summed up: as §1
The test system of a further experiment is N140. In short, it runs like this: as §1
The subject of a further experiment is P94_40. In short, it runs like this:
as §1

A further experiment deals with SC27B. Summed up:
as §1
Potency is the fitted concentration of half-maximal effect.

With `CC1(C)[C@@H](C=C(Cl)Cl)[C@@H]1C(=O)OCc1c(F)c(F)cc(F)c1F`, the Potency entry in the experiment with 7G8, in the experiment with AS120, in the experiment on ATS189, with CP185, in the experiment with CP194 and with CP203 was “inactive” throughout. For the same molecule, the Potency result in the experiment with CP217, with CP238, with CP247, in the experiment with CP250, in the experiment on CP252 and with CP256 was “inactive” throughout. Moreover, the Potency entry in the experiment with CP260, in the experiment with CP265, with CP305, in the experiment with CP325, with CP329 and in the experiment on N140 was “inactive” each time. Moreover, the Potency result in the experiment on P94_40 and in the experiment on SC27B was “inactive” throughout.

Take `CCCCCC(O)C1C(=O)OC(C)C(O)\C=C/C=C\C=C/C=C\C=C(\C)C(O)C(O)C(O)CC(O)CC(O)CC(O)CC(O)CC1O` (stereo not given): the Potency entry with 7G8, with AS120, in the experiment with ATS189, with CP185, in the experiment on CP194 and in the experiment with CP203 was “inactive” each time. Moreover, the Potency entry in the experiment with CP217, in the experiment with CP238, in the experiment on CP247, in the experiment on CP250, in the experiment with CP252 and in the experiment with CP256 was “inactive” throughout. The Potency result in the experiment with CP260, with CP265, with CP305, in the experiment on CP325, in the experiment with CP329 and in the experiment with N140 was “inactive” each time. In addition, the Potency result in the experiment with P94_40 and with SC27B was “inactive” each time.

Regarding `C[C@@H]1CC[C@H]2[C@@H](C)C(=O)O[C@@H]3OC4(C)CC[C@@H]1C32OO4` (stereo not given in full), the Potency with 7G8 is 1.6 nM (active); with AS120, 7.1 nM (active); in the experiment on ATS189, 8.9 nM (active); in the experiment on CP185, 0.0089 µM (active); with CP194, 16.9 nM (active); with CP203, 13.5 nM (active). The Potency in the experiment on CP217 was 10 nM (active); in the experiment with CP238, 10 nM (active); in the experiment with CP247, 10 nM (active); in the experiment with CP250, 0.0141 µM (active); in the experiment on CP252 it was 10 nM (active); with CP256, 0.01 µM (active). In addition, the Potency was 10 nM (active) in the experiment on CP260; 7.9 nM (active) in the experiment on CP265; 0.0135 µM (active) with CP305; 0.0151 µM (active) in the experiment on CP325; 0.0151 µM (active) in the experiment with CP329; 5.6 nM (active) with N140. In addition, the Potency in the experiment on P94_40 was 2.8 nM (active); in the experiment on SC27B it was 7.1 nM (active).

For `Cc1ccc2c(c1)[C@@H]1CN(C)CC[C@H]1N2`, the Potency result in the experiment on 7G8, in the experiment on AS120, in the experiment with ATS189, in the experiment on CP185, in the experiment on CP194 and in the experiment on CP203 was “inactive” in each case. Also, the Potency entry in the experiment with CP217, in the experiment on CP238, in the experiment with CP247, in the experiment on CP250, in the experiment on CP252 and in the experiment on CP256 was “inactive” in each case. In addition, the Potency result in the experiment with CP260, in the experiment with CP265, in the experiment on CP305, in the experiment with CP325, with CP329 and in the experiment with N140 was “inactive” in each case. Also, the Potency entry in the experiment on P94_40 and in the experiment with SC27B was “inactive” each time.

Consider `CC1(C)S[C@@H]2[C@H](N)C(=O)N2C1C(=O)O` (stereo not given in full), for which the Potency entry with 7G8, in the experiment on AS120, in the experiment on ATS189, in the experiment on CP185, in the experiment with CP194 and in the experiment with CP203 was “inactive” in each case. Besides, the Potency entry in the experiment on CP217, in the experiment on CP238, in the experiment with CP247, in the experiment on CP250, in the experiment with CP252 and with CP256 was “inactive” each time. The Potency result with CP260, in the experiment on CP265, in the experiment with CP305, with CP325, with CP329 and with N140 was “inactive” each time. Further, the Potency entry with P94_40 and in the experiment on SC27B was “inactive” in each case.

In the case of `COc1ccc2c3c1O[C@H]1[C@@H](O)C=C[C@H]4C(C2)NCCC341` (stereo not given in full), the Potency entry with 7G8, in the experiment with AS120, in the experiment with ATS189, in the experiment on CP185, in the experiment on CP194 and with CP203 was “inactive” in each case. Moreover, the Potency result in the experiment on CP217, in the experiment with CP238, with CP247, in the experiment with CP250, in the experiment with CP252 and in the experiment with CP256 was “inactive” throughout. The Potency entry in the experiment with CP260, with CP265, with CP305, in the experiment with CP325, in the experiment on CP329 and in the experiment with N140 was “inactive” throughout. In addition, the Potency entry with P94_40 and with SC27B was “inactive” each time.

As for `OCC(O)[C@H]1O[C@@H]2O[C@H](C(Cl)(Cl)Cl)O[C@@H]2[C@H]1O` (stereo not given in full), the Potency entry with 7G8, in the experiment on AS120, with ATS189, in the experiment with CP185, with CP194 and in the experiment on CP203 was “inactive” throughout. The Potency result in the experiment on CP217, in the experiment with CP238, with CP247, in the experiment with CP250, in the experiment on CP252 and with CP256 was “inactive” throughout. Besides, the Potency entry in the experiment on CP260, with CP265, with CP305, in the experiment on CP325, with CP329 and with N140 was “inactive” each time. The Potency entry in the experiment on P94_40 and in the experiment on SC27B was “inactive” throughout.

Take `C[C@]12C=CC(=O)C=C1CC[C@@H]1C2CC[C@]2(C)OC(=O)CCC12` (stereo not given in full): the Potency result in the experiment with 7G8, in the experiment on AS120, with ATS189, in the experiment on CP185, in the experiment with CP194 and in the experiment on CP203 was “inactive” each time. The Potency entry in the experiment with CP217, in the experiment on CP238, in the experiment with CP247, in the experiment with CP250, in the experiment with CP252 and in the experiment with CP256 was “inactive” throughout. Moreover, the Potency entry with CP260, with CP265, with CP305, in the experiment with CP325, in the experiment with CP329 and in the experiment with N140 was “inactive” throughout. In addition, the Potency result in the experiment with P94_40 and in the experiment with SC27B was “inactive” throughout.

Take `CCCCCc1cc(O)c2c(c1)OC(C)(C)C1CC=C(C)CC21` (stereo not given): the Potency was 708 nM (active) in the experiment with 7G8; 2240 nM (active) in the experiment on AS120; 3160 nM (active) in the experiment on ATS189; 6.31 µM (active) in the experiment with CP185; 5360 nM (active) with CP194; 2130 nM (active) with CP203. Moreover, the Potency is 2240 nM (active) in the experiment with CP217; 3160 nM (active) with CP238; 5010 nM (active) in the experiment with CP247; 7.08 µM (active) with CP250; 3160 nM (active) in the experiment with CP252; 11.2 µM (active) in the experiment with CP256. In addition, the Potency with CP260 was 1780 nM (active); with CP265 it was 3550 nM (active); in the experiment with CP305, 12 µM (active); with CP325 it was 6.01 µM (active); with CP329, 9.53 µM (active); in the experiment with N140, 1120 nM (active). Moreover, the Potency in the experiment on P94_40 is 2510 nM (active); in the experiment with SC27B, 2000 nM (active).

Regarding `[S]=[Sb][S][Sb]=[S]`, the Potency result in the experiment on 7G8, in the experiment with AS120, in the experiment on ATS189, with CP185, in the experiment with CP194 and in the experiment with CP203 was “inactive” in each case. The Potency entry in the experiment with CP217, in the experiment with CP238, with CP247, in the experiment on CP250, with CP252 and in the experiment on CP256 was “inactive” throughout. For the same molecule, the Potency result in the experiment on CP260, in the experiment with CP265, with CP305, in the experiment on CP325, with CP329 and in the experiment on N140 was “inactive” in each case. Moreover, the Potency result with P94_40 and in the experiment with SC27B was “inactive” throughout.
